Assay results published in the supplement of paper PMC6555819.

Tests used:
Experiment in all cases: PBM binding z-score (relative to random genomic background probes); higher = stronger binding; sequences stand for … in GC…GCGATTGACAGCGTAGAATGAAGG
[1] = system: RARb homodimer (NR concentration 270 nM)
Method in brief: (§1)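 Random background probes are the reference for binding z-scores. These scores derive from regression-normalized fluorescence on custom Agilent 4×180K protein-binding microarrays incubated 1 h with ligand-free nuclear receptor dimers. Binding was detected with antibodies against each partner (one per run).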

[2] = system: RARg:RXRa (NR concentration 270 nM, RXRa partner concentration 90 nM)
Method in brief: as §1

[3] = system: RARg homodimer (NR concentration 270 nM)
Method in brief: as §1

[4] = system: RXRa DBDmut IVT, anti-RXR (DBD mutation: RXRa K156A/R161A, NR concentration 90 nM)
Method in brief: as §1

[5] = system: RXRa homodimer (NR concentration 180 nM)
Method in brief: as §1

[6] = system: THRa:RXRa (NR concentration 90 nM, RXRa partner concentration 90 nM)
Method in brief: as §1

[7] = system: THRa homodimer (NR concentration 90 nM)
Method in brief: as §1

[8] = system: VDR homodimer (NR concentration 270 nM)
Method in brief: as §1

Row | Sequence | PBM binding z-score [1] | PBM binding z-score [2] | PBM binding z-score [3] | PBM binding z-score [4] | PBM binding z-score [5] | PBM binding z-score [6] | PBM binding z-score [7] | PBM binding z-score [8]
1 | GAGACAGGGTCAGCTAGAGGCCAGAGTATGGAAA | 3.05 | 6.57 | 4.77 | 1.03 | 4.3 | 3.06 | 0.161 | 0.581
2 | CGTCCAAGGTCAAGGCTAGGTCAGTGAAAGCATT | 4.89 | 7.82 | 7.4 | 3.43 | 6.77 | 4.49 | 3.29 | 2.58
3 | TCTGCTAAGTCAGTTGGTCAGCTAACGAGCTGCC | -0.3 | -0.611 | -0.521 | -0.0698 | -0.61 | -0.628 | -0.977 | -0.941
4 | CAGACTAGGTCACGAAAGGTCAAAGTCGAATGAC | 5.63 | 7.9 | 8.73 | 2.27 | 8.34 | 4.96 | 2.29 | 4.05
5 | TCATATAGGTAAATGCTAGGTGAAGGTCCGATCT | 0.576 | 0.474 | 0.349 | 1.34 | 0.65 | 1.43 | 0.583 | 0.324
6 | ATCGAAAGGTCGACGAGGTGAGTATCCACCGTTT | 2.9 | 4.16 | 4.03 | 1.27 | 4.38 | 3.78 | 1.01 | 0.828
7 | CGTCCAGGGTCAATGCTAGGTCAGTGAAAGCATT | 4.65 | 7.39 | 5.63 | 2.78 | 5.37 | 4.35 | 1.79 | 2.33
8 | TCGTGTAGATCAAGCAGGTTAAGAAAGCCTGAGT | -0.0651 | -0.125 | -0.344 | 0.445 | 0.247 | 0.168 | -0.744 | -0.0255
9 | CCAGCTAGGTCAATGGTCAGCTAAAGCAGCTCGC | 2.83 | 3.55 | 4.15 | 1.51 | 2.04 | 2.1 | 0.209 | 0.021
10 | AGTCAAAGTTCATATAGGTAACGTAAGATATGCT | 3.55 | 5.1 | 5.32 | 4.83 | 4.41 | 2.28 | -0.342 | 5.14
11 | TCTCGCAGGACACGAAGGTCAGAGCTTTCCAGAG | 3.18 | 2.44 | 2.34 | 0.886 | 1.96 | 2.4 | 0.377 | 0.357
12 | TCTTGTAGATCAATAGACGTTAAGAAAGTGCGCT | -0.66 | -0.0458 | 0.0391 | 0.88 | -0.042 | -0.347 | -0.846 | 0.0604
13 | ACAGACAGGTGATGACGGTAACTCAGGCTATCAT | 0.213 | 0.122 | 0.261 | -0.0365 | 0.15 | 0.339 | -0.087 | -0.266
14 | CCTACTGGGCCAAGTTCATTGATCAGTCAAAGCA | 1.71 | 1.45 | 1.09 | 2.37 | 0.409 | 0.994 | 0.294 | 4.4
15 | TCTTGTAGATCAAGCGGGTTAAGAAAGCCTGAGT | 0.106 | -0.294 | -0.546 | 0.628 | 0.204 | 0.221 | -0.488 | -0.0254
16 | AGAATGAGGATACCAAAGATCAGGGAAACGCTTG | -0.727 | 0.287 | 0.437 | -0.419 | 0.36 | 1.5 | 0.171 | -0.61
17 | CCTACTGGGCCATTCAGAGCTCATTGATCATATG | -0.346 | -0.434 | -0.184 | 0.0203 | -0.591 | -0.578 | -0.449 | -0.387
18 | TTACCAAGGTTAAGGTCGTTGATCCCTCTGTAGA | 2.57 | 2.63 | 2.31 | 1.41 | 3.4 | 3.73 | 3.45 | 2.83
19 | TCATATAGGTAAATGCTAGGAGAAAGTCCGATCT | -0.501 | 0.278 | 0.46 | 1.67 | 0.597 | -0.0458 | -0.197 | -0.0177
20 | GGAACGAGGGCAAATTGATAGCAGAGTTTGATGG | 1.18 | 1.48 | 1.67 | 2.21 | 1 | 0.906 | -0.171 | 1.31
21 | ACAGACAGGCGATGAAGGTAACTCAGGCTATCAT | -0.109 | -0.163 | 0.174 | -0.246 | -0.0483 | 0.512 | -0.0858 | -0.339
22 | CGAACTAGGTCATTGACAGGACAGTGATTAGTAA | 2.83 | 4.5 | 4.52 | 2.49 | 2.47 | 2.9 | 1.05 | 1.52
23 | CCTGCTACGTCAATGGTCAGCTAAAGCAGCTCGC | 0.4 | -0.424 | -0.342 | 0.29 | -0.492 | -0.534 | -0.374 | -0.434
24 | CGAACTAGGTCAGAACAGGACAGTGCAGGATGAT | 2.14 | 2.44 | 3.46 | 0.591 | 1.26 | 3.38 | 0.224 | 0.113
25 | TCTTGTAGATCAAGCAGTTTAAGAAAGCCTGAGT | -0.362 | -0.283 | -0.421 | 0.644 | -0.114 | -0.266 | -0.588 | -0.00897
26 | TCTATTAGCTGAAGGGCAACCGACGAGTCCGTTT | 0.986 | 0.404 | 0.211 | 0.755 | 0.365 | -0.0875 | -0.551 | 0.695
27 | AGAACGAGGGCACGCTGAGTAGATAGCAGAGTAG | 0.843 | 1.94 | 2.23 | 1.58 | 1.45 | 1.58 | -0.259 | 0.46
28 | CCTAGCAGGCCAATCCGGGTCACTCAAGGCTTGA | 2.35 | 1.67 | 1.42 | 0.0497 | 1.65 | 4.38 | 1.72 | 0.638
29 | ATCGAAAGGTCGAAGAGGTGAGTATACACCGTTT | 2.74 | 4.11 | 4.08 | 0.936 | 4.41 | 2.73 | -0.077 | 0.745
